Data published in the supplement of paper PMC11732987, “Enantioselective OTUD7B fragment discovery through chemoproteomics screening and high-throughput optimisation” (Communications Chemistry, 2025).

Legend:
Assay in all cases: log2 ratio of Biotin-Ahx-Ub-VS probe labelling (fragment/DMSO); higher = less target engagement (more negative = stronger competition), active = hit call of the paper (q ≤ 0.05, log2 ratio ≤ -1)
Details in all cases: compound concentration: 200 uM; treatment time: 3 h
[1] = target: T1, ALG13 (UniProt Q9NP73)
T1 sequence (whole entry): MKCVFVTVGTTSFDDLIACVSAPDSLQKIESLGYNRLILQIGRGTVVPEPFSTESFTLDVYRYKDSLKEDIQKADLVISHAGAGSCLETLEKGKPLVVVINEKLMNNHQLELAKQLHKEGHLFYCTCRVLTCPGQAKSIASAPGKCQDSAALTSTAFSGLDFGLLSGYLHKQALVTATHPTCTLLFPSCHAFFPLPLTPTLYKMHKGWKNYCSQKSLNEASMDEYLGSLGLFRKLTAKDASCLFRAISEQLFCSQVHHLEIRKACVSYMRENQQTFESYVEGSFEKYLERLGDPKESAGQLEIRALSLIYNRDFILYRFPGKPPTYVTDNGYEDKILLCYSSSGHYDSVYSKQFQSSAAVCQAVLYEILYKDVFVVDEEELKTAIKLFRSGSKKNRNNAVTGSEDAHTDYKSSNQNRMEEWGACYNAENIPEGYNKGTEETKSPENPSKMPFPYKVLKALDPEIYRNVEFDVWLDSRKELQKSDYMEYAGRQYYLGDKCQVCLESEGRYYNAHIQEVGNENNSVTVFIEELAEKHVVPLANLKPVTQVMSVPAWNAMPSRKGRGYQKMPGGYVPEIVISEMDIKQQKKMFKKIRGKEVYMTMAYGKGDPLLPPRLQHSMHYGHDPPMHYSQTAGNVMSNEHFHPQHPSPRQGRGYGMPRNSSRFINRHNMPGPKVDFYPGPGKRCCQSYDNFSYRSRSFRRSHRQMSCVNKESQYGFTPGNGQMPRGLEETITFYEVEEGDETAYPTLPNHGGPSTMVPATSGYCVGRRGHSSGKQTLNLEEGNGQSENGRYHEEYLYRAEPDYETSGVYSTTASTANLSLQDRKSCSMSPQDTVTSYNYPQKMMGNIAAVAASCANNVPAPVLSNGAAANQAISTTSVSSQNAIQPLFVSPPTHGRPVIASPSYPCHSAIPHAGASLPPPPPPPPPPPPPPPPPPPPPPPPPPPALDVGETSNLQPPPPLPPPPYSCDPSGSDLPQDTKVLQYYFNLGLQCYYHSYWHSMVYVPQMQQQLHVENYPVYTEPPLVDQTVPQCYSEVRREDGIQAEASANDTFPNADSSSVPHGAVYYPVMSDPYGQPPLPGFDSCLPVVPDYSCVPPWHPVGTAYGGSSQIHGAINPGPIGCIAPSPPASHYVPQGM
In short: (§1)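 HEK293T lysate (495 µg per sample, in Tris/CHAPS/IGEPAL buffer with protease inhibitors) was exposed in triplicate for 3 h to fragment at 200 µM or to vehicle, then to Biotin-Ahx-Ub-VS at 0.5 µM final for 1 h. Labelled DUBs were enriched on NeutrAvidin, digested with LysC and trypsin, and analysed by diaPASEF LC-MS/MS. Spectronaut label-free quantities were normalised to the global median, and values are average log2 ratios of fragment over vehicle from an unpaired t-test. Only proteins with ≥2 unique peptides were used.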

[2] = target: ATXN3 (UniProt P54252)
Chain of ATXN3 (P54252 whole entry): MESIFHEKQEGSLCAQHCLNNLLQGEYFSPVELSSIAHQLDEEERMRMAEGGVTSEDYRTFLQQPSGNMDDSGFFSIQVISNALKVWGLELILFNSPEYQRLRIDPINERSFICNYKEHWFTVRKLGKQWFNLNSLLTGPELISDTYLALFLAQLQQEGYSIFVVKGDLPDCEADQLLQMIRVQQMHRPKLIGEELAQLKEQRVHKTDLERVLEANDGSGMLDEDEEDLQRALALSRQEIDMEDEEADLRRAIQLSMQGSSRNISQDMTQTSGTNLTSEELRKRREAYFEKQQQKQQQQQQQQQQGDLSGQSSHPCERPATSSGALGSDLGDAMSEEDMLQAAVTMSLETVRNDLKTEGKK
In short: as §1

[3] = target: T2, BAP1 (UniProt Q92560)
T2 sequence (whole entry): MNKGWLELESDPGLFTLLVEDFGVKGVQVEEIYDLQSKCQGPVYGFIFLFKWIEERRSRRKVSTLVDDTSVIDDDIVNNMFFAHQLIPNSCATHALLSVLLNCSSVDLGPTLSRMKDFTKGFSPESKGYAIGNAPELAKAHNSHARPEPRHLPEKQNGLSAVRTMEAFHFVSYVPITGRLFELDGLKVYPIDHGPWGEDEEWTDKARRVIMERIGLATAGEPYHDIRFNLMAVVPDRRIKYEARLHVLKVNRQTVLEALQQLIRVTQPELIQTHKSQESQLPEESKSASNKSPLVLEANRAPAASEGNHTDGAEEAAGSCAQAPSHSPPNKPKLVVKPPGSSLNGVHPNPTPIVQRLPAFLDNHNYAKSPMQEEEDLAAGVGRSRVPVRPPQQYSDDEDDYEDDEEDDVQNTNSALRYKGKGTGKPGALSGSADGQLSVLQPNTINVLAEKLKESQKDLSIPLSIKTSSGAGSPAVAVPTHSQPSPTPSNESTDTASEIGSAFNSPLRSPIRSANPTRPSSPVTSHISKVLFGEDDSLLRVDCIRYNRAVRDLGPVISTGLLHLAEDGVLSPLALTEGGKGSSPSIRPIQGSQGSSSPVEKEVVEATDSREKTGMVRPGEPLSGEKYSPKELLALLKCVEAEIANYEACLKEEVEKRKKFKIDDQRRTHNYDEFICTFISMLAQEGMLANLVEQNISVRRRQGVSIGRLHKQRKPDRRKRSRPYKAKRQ
In short: as §1

[4] = target: EIF3F (UniProt O00303)
Chain of EIF3F (O00303 whole entry): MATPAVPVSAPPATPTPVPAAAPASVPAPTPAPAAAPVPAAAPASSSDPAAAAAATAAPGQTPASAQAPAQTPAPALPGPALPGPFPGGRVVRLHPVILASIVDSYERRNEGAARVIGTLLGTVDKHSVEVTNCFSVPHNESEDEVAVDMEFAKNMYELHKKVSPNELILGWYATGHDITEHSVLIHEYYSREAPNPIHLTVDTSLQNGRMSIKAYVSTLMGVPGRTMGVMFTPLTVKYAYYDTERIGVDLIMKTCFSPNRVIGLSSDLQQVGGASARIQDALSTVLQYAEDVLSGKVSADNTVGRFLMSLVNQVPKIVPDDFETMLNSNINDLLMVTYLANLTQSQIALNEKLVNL
In short: as §1

[5] = target: EIF3H (UniProt O15372)
Chain of EIF3H (O15372 whole entry): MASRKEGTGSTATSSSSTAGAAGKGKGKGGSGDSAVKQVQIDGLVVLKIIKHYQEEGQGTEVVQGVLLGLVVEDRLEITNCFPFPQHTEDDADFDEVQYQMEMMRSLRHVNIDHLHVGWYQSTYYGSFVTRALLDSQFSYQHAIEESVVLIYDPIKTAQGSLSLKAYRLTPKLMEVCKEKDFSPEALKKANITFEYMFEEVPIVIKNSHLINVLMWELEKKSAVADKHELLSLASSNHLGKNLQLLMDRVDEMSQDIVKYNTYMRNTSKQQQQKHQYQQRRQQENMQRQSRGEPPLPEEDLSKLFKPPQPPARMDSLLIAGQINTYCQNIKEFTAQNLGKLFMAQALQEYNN
In short: as §1

[6] = target: T3, FAM105A (UniProt Q9NUU6)
T3 sequence (whole entry): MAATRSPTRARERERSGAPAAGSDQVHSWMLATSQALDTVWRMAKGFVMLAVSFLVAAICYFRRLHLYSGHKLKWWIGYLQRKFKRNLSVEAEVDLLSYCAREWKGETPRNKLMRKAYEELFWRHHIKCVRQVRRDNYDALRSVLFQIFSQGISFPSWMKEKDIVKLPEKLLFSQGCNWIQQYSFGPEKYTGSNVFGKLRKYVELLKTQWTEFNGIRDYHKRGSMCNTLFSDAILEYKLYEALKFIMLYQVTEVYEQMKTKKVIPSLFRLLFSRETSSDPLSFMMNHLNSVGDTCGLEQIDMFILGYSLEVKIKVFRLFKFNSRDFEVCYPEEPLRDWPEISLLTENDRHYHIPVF
In short: as §1

[7] = target: OTUB1 (UniProt Q96FW1)
Chain of OTUB1 (Q96FW1 whole entry): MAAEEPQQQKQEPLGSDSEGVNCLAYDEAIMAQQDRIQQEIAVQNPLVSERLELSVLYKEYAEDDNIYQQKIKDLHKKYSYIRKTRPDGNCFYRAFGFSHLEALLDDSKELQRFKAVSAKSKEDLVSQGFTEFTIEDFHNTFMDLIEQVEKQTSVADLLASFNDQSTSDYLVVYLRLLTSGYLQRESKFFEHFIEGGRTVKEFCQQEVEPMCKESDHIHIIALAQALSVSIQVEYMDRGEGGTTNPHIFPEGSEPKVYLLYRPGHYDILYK
In short: as §1

[8] = target: T4, OTUD4 (UniProt Q01804)
T4 sequence (whole entry): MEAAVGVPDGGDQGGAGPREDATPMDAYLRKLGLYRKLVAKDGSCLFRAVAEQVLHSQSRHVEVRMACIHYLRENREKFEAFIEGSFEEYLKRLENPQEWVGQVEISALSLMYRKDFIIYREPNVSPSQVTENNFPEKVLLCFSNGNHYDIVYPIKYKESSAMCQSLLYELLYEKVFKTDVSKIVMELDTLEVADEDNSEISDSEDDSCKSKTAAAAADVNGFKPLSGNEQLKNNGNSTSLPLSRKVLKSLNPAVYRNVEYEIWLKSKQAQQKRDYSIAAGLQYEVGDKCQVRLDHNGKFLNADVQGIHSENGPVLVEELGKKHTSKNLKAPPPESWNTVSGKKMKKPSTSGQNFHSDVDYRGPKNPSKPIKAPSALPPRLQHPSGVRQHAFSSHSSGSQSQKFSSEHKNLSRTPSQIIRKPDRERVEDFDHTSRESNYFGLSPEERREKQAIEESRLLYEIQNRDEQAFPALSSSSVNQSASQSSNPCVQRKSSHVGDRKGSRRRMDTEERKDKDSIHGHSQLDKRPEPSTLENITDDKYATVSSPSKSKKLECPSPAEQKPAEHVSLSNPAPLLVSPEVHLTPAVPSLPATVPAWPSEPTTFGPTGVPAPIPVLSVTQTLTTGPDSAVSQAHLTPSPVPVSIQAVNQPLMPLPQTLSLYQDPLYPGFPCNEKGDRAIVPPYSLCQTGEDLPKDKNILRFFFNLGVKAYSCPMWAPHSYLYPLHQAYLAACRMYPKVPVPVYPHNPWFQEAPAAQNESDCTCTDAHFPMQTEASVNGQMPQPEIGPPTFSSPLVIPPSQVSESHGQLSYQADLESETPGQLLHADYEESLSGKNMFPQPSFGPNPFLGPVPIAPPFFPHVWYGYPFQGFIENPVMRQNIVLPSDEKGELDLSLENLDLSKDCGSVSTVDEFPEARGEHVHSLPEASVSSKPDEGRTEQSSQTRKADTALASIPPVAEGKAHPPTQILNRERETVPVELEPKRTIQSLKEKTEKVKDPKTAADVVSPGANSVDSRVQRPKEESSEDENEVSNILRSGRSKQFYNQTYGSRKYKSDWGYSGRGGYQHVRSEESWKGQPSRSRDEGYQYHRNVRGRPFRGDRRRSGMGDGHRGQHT
In short: as §1

[9] = target: T5, OTUD5 (UniProt Q96G74)
T5 sequence (whole entry): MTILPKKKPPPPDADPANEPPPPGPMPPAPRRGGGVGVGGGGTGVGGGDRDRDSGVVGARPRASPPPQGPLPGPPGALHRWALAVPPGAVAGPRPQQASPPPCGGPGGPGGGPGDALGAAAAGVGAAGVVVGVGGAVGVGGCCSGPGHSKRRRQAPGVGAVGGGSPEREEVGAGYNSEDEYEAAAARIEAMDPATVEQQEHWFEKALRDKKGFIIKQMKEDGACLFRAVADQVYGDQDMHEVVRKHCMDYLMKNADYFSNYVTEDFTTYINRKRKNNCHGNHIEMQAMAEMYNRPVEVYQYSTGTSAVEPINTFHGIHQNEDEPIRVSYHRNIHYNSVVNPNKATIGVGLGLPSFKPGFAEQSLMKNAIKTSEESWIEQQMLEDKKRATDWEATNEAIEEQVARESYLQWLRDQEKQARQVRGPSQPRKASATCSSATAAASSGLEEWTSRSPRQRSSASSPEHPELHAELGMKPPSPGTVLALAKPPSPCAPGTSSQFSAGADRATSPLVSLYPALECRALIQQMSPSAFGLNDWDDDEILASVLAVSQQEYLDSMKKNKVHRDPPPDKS
In short: as §1

Measured: log2 ratio of Biotin-Ahx-Ub-VS probe labelling

O=C(CCl)N1CC2(CCOCC2)C1
inactive: [1] -0.597 | [2] -0.356 | [3] -0.382 | [4] 0.0073 | [5] 0.061 | [6] -0.00776 | [7] -0.183 | [8] -0.122 | [9] -0.493
